CHX counter: counter-screen for Shiga toxin inhibitors: cycloheximide protein synthesis inhibition; cell reporter, cycloheximide protein synthesis inhibition counterscreen; max response, %; 12% of 300,000 active; AID 2314; in the data active = max response mostly above about 13%, no sharp cut-off; inactive = mostly below about 14%; note: read at 38.3 µM for the half of the compounds with a filed dose; 0% is about no effect
AMA1-RON2 inh: inhibitors of Plasmodium falciparum AMA1-RON2 interaction | AlphaScreen AMA1-biotinylated RON2 peptide binding | Potency, µM (top dose mostly 58.2 µM), inactives show at the top dose activity change, negative = inhibition, most hits filed as inhibitors | 0.2% of 360,000 active | AID 720542;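 note: potency is the fitted concentration of half-maximal effect; 0% = vehicle wells and -100% = peptide control; nearly all actives have a fitted effect of over 45% in size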
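AMA1 (3D7) with his tag at 25 nM final met compounds first, then biotinylated RON2 peptide at 25 nM; detection used donor plus acceptor beads, 10 µg/mL apiece, read by AlphaScreen after 30 min at room temperature.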
Pf growth 48h: P. falciparum growth inhibition at 48 hours (one generation). P. falciparum luciferase growth in erythrocytes, 48 h. AID 504832. 5.9% of 310,000 active. Potency, µM (series often up to 28.7 µM), inactives show top-dose activity change, negative = inhibition, actives largely listed as inhibitors; note: potency is the fitted concentration of half-maximal effect; % is set by controls: 0 for no effect and ±100 for the full control effect
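Compounds are pin-transferred into medium, infected erythrocytes (2% hematocrit, 0.1% parasitemia final) are added, and plates sit one parasite generation at 37 C in 5% CO2. Detection reagent is then added and luminescence measured.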
Shiga inhibitor: inhibitors of Shiga toxin in Vero cells. 9.2% of 290,000 active. AID 2315. inhibition, % at 38.7 µM. Vero cells, Shiga toxin protein synthesis inhibition reporter; in the data active = inhibition mostly above about 28%, no sharp cut-off; inactive = mostly below about 43%; note: 0% is about no effect
HCV inh: HCV inhibition | Huh7.5.1 HCVcc-Cre infection, luciferase reporter, 44 h | AID 651820 | 3.4% of 340,000 active | Potency, µM (doses to about 41.8 µM), for the others: at the highest dose activity change, negative = inhibition, hits mostly inhibitors; note: potency is the fitted concentration of half-maximal effect; % is set by controls: 0 for no effect and ±100 for the full control effect
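After 44 h co-culture of compound, cells and HCVcc-Cre (~0.5 moi), substrate is added for 15 min at room temperature and luciferase measured over 15 sec. Cells were seeded at 1,000/well and pre-cultured 4 h.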
Pf growth 96h: P. falciparum growth inhibition at 96 hours; P. falciparum luciferase reporter growth, 96 h; Potency, µM (top dose mostly 28.7 µM), inactives show top-dose activity change, negative = inhibition, most hits filed as inhibitors; 6.9% of 320,000 active; note: potency is the fitted concentration of half-maximal effect; % is set by controls: 0 for no effect and ±100 for the full control effect
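P. falciparum expressing integrated firefly luciferase grown in erythrocytes (2% hematocrit, 0.05% parasitemia final) with compounds for 96 hours at 37 C, 5% CO2. Growth inhibition read as loss of luminescence after adding luciferase detection reagent.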
* hit, by the source's call; ? = inconclusive; · = no result given; [ ] = another dose, or the depositor's remark. Hits are enriched below; roughly 21% of the tested compounds scored in any of these assays. Unless noted, calls come from the whole dose curve; as a rule, active = well fitted curve in the direction sought with a large enough effect; inconclusive = small, poorly fitted or top-dose-only effect, or another doubt; inactive = no such curve, though single readings can be large; an effect the other way counts as inactive or inconclusive.

SMILES | CHX counter | AMA1-RON2 inh | Pf growth 48h | Shiga inhibitor | HCV inh | Pf growth 96h
CCOc1cccc2sc(=NC(=O)CCS(=O)(=O)c3ccccc3)n(CC)c12 | -2 | 7% | ? | -3 | 11µM* | ?
Cc1ccc(S(=O)(=O)N2CCCCC2)cc1C(=O)Nc1ccc(S(=O)(=O)Nc2ncccn2)cc1 | -1 | -26% | -21% | 21 | 17% | 0%
Cc1ccc2c(C)c(C(=O)N3CCC(O)(c4ccccc4)CC3)oc2c1C | -2 | -26% | ? | -4 | ? | 18%
O=C(Nc1ccc(C(=O)N2CCCC2)cc1)c1ccc2c(c1)OCO2 | 27* | 5% | · | 36 | 2% | ?
CC(=O)Nc1ncc(N=Nc2cccc(C(F)(F)F)c2)s1 | 1 | 7% | -19% | 13 | -3% | 4%
O=C(CCN1C(=O)/C(=C\c2ccccc2)SC1=S)Nc1ccc(C(=O)O)cc1 | 4 | -1% | 28% | -3 | 2% | -11%
C=CCNC(=O)Cn1nnc(-c2ccc(-c3ccc(OC)cc3)cc2)n1 | 23* | 10% | 100% | 51* | -5% | 10%
COc1ccc(COc2ccccc2C(=O)Nc2ccccn2)cc1[N+](=O)[O-] | 0 | 0% | 49% | -9 | -4% | -3%
Nc1ccc(C2=Nc3cccc4cccc(c34)N2)cc1 | 8 | -5% | ? | 7 | 2% | 20%
CC(C)n1cnc2c(NCc3ccccc3)cc(Cc3ccc(F)cc3)cc21 | · | ? | 10µM* | · | ? | 6.6µM*
CCOC(=O)C1=C(COC(=O)COc2ccc(Br)cc2)NC(=O)NC1C (configuration not stated) | · | -8% | 0% | · | 18% | -2%
COc1cc(/C=C/C(=O)c2ccc(NS(=O)(=O)c3ccc(C)cc3)cc2)cc(OC)c1O | -6 | 6%[11.6 µM] | 12µM* | -15 | ? | ?
Cc1cccc(-c2nsc(SCC(=O)Nc3nccs3)n2)c1 | 14 | 5% | ? | 14 | 6% | 46%
COc1cccc(NC(=O)Cn2c(=O)c3c(ncn3Cc3ccccc3)n(Cc3ccccc3)c2=O)c1 | 18 | -7% | · | 16 | 7% | 0.83µM*
O=c1[nH]c(=S)[nH]c2c1C(c1ccc(F)cc1)OC(C1CCCCC1)C2 (configuration not stated) | · | 103% | · | · | · | ·
COc1ccc(Cc2noc(CN3CCN(Cc4cccc(Cl)c4)CC3)n2)cc1OC | 11 | 4% | ? | 12 | ? | 8.3µM*
CCC(CC)C(=O)c1c[nH]c(C(=O)N2CCN(c3ccccc3F)CC2)c1 | -2 | -4% | ? | -9 | 11% | ?
CCCCCCn1nc(C(=O)Nc2nc3c(s2)CCCC3)c2ccccc2c1=O | 9 | -1% | ? | -1 | 9% | ?
NC(N)=NN=C1CCC(c2ccccc2)CC1 (configuration not stated) | -2 | 5% | 6% | -5 | -5% | 4%
N#Cc1c2n(c(=S)n(-c3ccc(OC(F)F)cc3)c1=O)CCCCC2 | -5 | 12% | -21% | 20 | -22% | ?
CC(C)CN(CC(C)C)C(=O)c1cc2c(=O)n3ccccc3nc2s1 | 3 | 46% | -62% | 17 | 27% | 4%
O=C(N/N=C/c1cn(-c2cccs2)nc1-c1ccccc1)c1ccccc1Cl | 21* | -3% | -4% | 102* | 11µM* | 30%
CCC1C(=O)NCCN1C(=O)c1ccc(OC)c(OC2CCN(C(C)=O)CC2)c1 (configuration not stated) | -2 | 22% | 22% | -1 | -9% | ?
COCCCn1cc(CN2CC(N3CCN(Cc4cccc(C)c4)CC3)CS2(=O)=O)nn1 (configuration not stated) | · | -1% | · | · | · | ·
COc1ccc(C(C)(NC(C)=O)c2nc(-c3cc(F)cc(F)c3)cs2)cc1 (configuration not stated) | · | -7% | · | · | · | ·
SMILES | CHX counter | AMA1-RON2 inh | Pf growth 48h | Shiga inhibitor | HCV inh | Pf growth 96h
COc1ccc(-c2cc(C(=O)Nc3cccnc3)no2)cc1OC | 32* | -11% | 83% | 60* | ? | 31%
CCOc1ccc(/C=N/N2C(=O)C(CC(=O)Nc3ccc(F)cc3F)SC2=NC)cc1OC (configuration not stated) | -2 | 7% | 12µM* | -18 | -16% | 12µM*
COc1ccc(Br)cc1/C=C\C(=O)NCc1cccnc1 | -3 | -11% | -24% | -4 | ? | 6%
O=C(O)c1cccc(Cn2c(Cl)c(/C=N/NC(=O)c3ccccc3O)sc2=O)c1 | 17* | 26% | 43% | 31 | 13% | -4%
Cc1cccc(CN2CCC(Oc3ccc(C(=O)N4CCCCC4)cc3)CC2)c1 | -1 | -13% | ? | 5 | -12% | 9.3µM*
O=C(Nc1ccccc1)c1cc([N+](=O)[O-])ccc1NC1CCCCC1 | 0 | -9% | 8.3µM* | 1 | ? | ?
Cc1noc(C)c1COc1ccccc1C(=O)N1CCN(S(=O)(=O)c2ccccc2C(F)(F)F)CC1 | · | -10% | 15µM* | · | -16% | ?
O=C(NC(=S)Nc1ccccc1O)c1cncc(Br)c1 | · | 54% | · | · | -6% | ·
O=C(CCCN1C(=O)/C(=C/c2ccccc2)SC1=S)Nc1cccc(O)c1 | 12 | -19% | ? | 21* | ? | -29%
COc1ccc(CC(=O)Nc2cccc(-c3csc(C)n3)c2)cc1 | 16 | 4% | 6% | 37 | ? | ·
CC(/C=C/c1ccc(N(C)C)cc1)=N/N=C1/NC(=O)CC(C(=O)Nc2ccc(Cl)cc2)S1 (configuration not stated) | 48* | 13% | 55% | 60* | -5% | -3%
CC1CC(C)CN(C(=O)c2ccc(S(=O)(=O)N3CCCC3)cc2)C1 (configuration not stated) | -1 | 0% | 6% | -6 | 0% | 32%
Cc1cc2oc(=O)cc(Cn3nnc(-c4ccc(Cl)cc4)n3)c2cc1C(C)C | -5 | · | 12µM* | -9 | 2% | ?
Cc1cccc(NC(=O)c2ccccc2NC(=O)Cc2ccccc2)c1C | -2 | 4% | 41% | -8 | 25% | 40%
Cc1cc(NC(=O)COC(=O)c2n[nH]c3ccccc23)no1 | 20* | -1% | 19% | 31 | -13% | 42%
C(=N\N(c1ccccc1)c1ccccc1)/c1ccc(N2CCOCC2)s1 | 1 | -29% | ? | 0 | -15% | 8.3µM*
COCCCN1CC(=O)N2C(c3cccc(C)c3)c3[nH]c4ccccc4c3C[C@H]2C1=O (some centres not stated) | -6 | 0% | 9.3µM* | -2 | 16% | ?
COc1ccc(N(CC(=O)NCc2cccs2)S(=O)(=O)c2cccc(C)c2)cc1 | · | 9% | ? | · | ? | ?
COc1ccc(/C=C2\CCc3ccccc3C2=O)cc1OC | 52* | ? | 59% | 139* | 0% | 129%
C/C(=N\NC(=O)Cn1c(-c2ccccn2)nc2ccccc21)c1ccccc1 | 9 | 4% | -17% | 15 | ? | 28%
